For assay [1], the target named is Bile acid receptor (Homo sapiens) (UniProt Q96RI1). The assay can be described thus: ATG_IR1_CIS: Attagene CIS-FACTORIAL HepG2 Assay for human Nuclear Receptor Subfamily 1 Group H Member 4 (NR1H4), IR1 submotif (AID 2282946). The settings on record: IR1 reporter transcription, actives raise or lower the signal. An outline of the steps:
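HepG2 cells transiently transfected with multiplexed cis-element reporter units read endogenous transcription factor activity. After 24 h compound exposure, reporter mRNA was quantified by RT-PCR, fluorescent labelling, HpaI digestion and capillary electrophoresis; bidirectional fitting versus DMSO baseline.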

Assay [2] can be described thus: ATG_GRE_CIS: Attagene CIS-FACTORIAL HepG2 Assay for human Glucocorticoid Response Elements (GRE) (AID 2282947). The settings on record: HepG2 GRE cis-reporter, Attagene multiplex mRNA; actives raise or lower the signal. In a few lines:
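Reporter transcripts read by RT-PCR with capillary electrophoresis fluorescence after a 24 h chemical exposure of HepG2 cells transiently transfected with multiple cis-element reporter units. Gain or loss fitted against DMSO.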

A short description of assay [3]: ATG_ISRE_CIS: Attagene CIS-FACTORIAL HepG2 Assay for human Interferon Regulatory Factor 1 (IRF1) binding to an Interferon-Stimulated Response Element (ISRE) (AID 2282948). The settings on record: HepG2 ISRE cis-reporter (Attagene), mRNA transcription readout; actives raise or lower the signal. In a few lines:
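Multiplexed mRNA reporter readout in human liver HepG2 cells: cis-element-driven reporters transfected, compound added for 24 h, transcripts amplified, fluorescently labelled and sized by capillary electrophoresis; curve fitting bidirectional against DMSO.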

A short description of assay [4]: ATG_M_32_CIS: Attagene CIS-FACTORIAL HepG2 Assay for M32 Transcription Factor (Internal Marker) (AID 2282949).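 Note: background control marker of the multiplexed CIS panel rather than a real target.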 The note with it: HepG2 Attagene cis-factorial M32 reporter, mRNA; actives raise or lower the signal. An outline of the steps:
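HepG2 human liver cells transiently transfected with cis-promoter-driven multiple reporter transcription units, dosed 24 h. Reporter mRNA quantified by RT-PCR, FAM-labelled primer extension, HpaI digest and capillary electrophoresis; bidirectional fit versus DMSO baseline.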

Assay [5] in a line: ATG_M_06_CIS: Attagene CIS-FACTORIAL HepG2 Assay for M06 Transcription Factor (Internal Marker) (AID 2282950). The settings on record: HepG2 Attagene CIS-FACTORIAL M06 internal marker reporter; actives raise or lower the signal. In a few lines:
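One of many multiplexed endpoints: HepG2 reporter mRNA after 24 h dosing, detected by RT-PCR and capillary electrophoresis fluorescence; gain or loss of signal analysed against DMSO.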

Assay [6] addresses Hepatocyte nuclear factor 6 (Homo sapiens) (UniProt Q9UBC0). Kind of assay: ATG_HNF6_CIS: Attagene CIS-FACTORIAL HepG2 Assay for human Hepatocyte Nuclear Factor 6 (HNF6) (AID 2282952). The note with it: HepG2 Attagene cis-factorial HNF6 reporter transcription; actives raise or lower the signal. In a few lines:
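Endogenous factor activity read in transiently transfected HepG2 via promoter-regulated reporter transcripts. RNA harvested 24 h post-dosing, reverse-transcribed, PCR-amplified, FAM-labelled, HpaI-digested and resolved by capillary electrophoresis; fitted in both directions against DMSO.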

Assay [7] addresses Heat shock factor protein 1 (Homo sapiens) (UniProt Q00613). Kind of assay: ATG_HSE_CIS: Attagene CIS-FACTORIAL HepG2 Assay for human Heat Shock Transcription Factor 1 (HSE) (AID 2282953). The note with it: HepG2 HSE cis-reporter, Attagene RNA transcription; actives raise or lower the signal. In a few lines: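 Using HepG2 with transfected cis-driven reporter constructs, compound effects on endogenous factor activity are scored as reporter mRNA change at 24 h. Detection: RT-PCR, HpaI digestion, capillary electrophoresis; bidirectional fitting to DMSO.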

Assay [8] is described as follows: ATG_MRE_CIS: Attagene CIS-FACTORIAL HepG2 Assay for human Metal Responsive Element (MRE) (AID 2282954). The settings on record: HepG2 MRE cis-reporter transcription, Attagene multiplex; actives raise or lower the signal. In a few lines:
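Endogenous MRE-dependent transcription read as reporter mRNA in transiently transfected human HepG2 cells at 24 h. RNA reverse-transcribed, PCR-amplified, labelled and resolved by capillary electrophoresis; gain or loss relative to DMSO.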

The target in assay [9] is Paired box protein Pax-6 (Homo sapiens) (UniProt P26367). The assay can be described thus: ATG_Pax6_CIS: Attagene CIS-FACTORIAL HepG2 Assay for human Paired Box 6 (PAX6) (AID 2282956). The note with it: HepG2 CIS-FACTORIAL PAX6 reporter transcription, RNA readout; actives raise or lower the signal. An outline of the steps: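 Fluorescent RT-PCR products separated by capillary electrophoresis report PAX6-linked promoter mRNA in HepG2 cells 24 h post-dose. Curves fitted bidirectionally, DMSO as negative control.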
Paired box protein Pax-6 (Homo sapiens), sequence (P26367 whole entry, looked up): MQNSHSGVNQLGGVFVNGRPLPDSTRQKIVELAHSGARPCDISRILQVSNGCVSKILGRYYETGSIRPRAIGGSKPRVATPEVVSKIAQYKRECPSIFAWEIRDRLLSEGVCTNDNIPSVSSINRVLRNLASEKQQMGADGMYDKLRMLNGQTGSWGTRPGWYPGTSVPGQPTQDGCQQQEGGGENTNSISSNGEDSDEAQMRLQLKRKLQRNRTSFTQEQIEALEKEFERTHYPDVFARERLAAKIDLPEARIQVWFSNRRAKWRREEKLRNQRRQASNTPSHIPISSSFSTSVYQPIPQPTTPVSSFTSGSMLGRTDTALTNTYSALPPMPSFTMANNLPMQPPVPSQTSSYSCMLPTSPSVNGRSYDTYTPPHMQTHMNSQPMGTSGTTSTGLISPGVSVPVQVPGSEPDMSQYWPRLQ

Assay [10] is described as follows: ATG_PXRE_CIS: Attagene CIS-FACTORIAL HepG2 Assay for human Pregnane X Receptor Element (PXRE) (AID 2282957). The note with it: HepG2 Attagene CIS-FACTORIAL PXRE reporter, mRNA; actives raise or lower the signal. An outline of the steps: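 Reporter transcripts under endogenous PXR-responsive cis-regulation quantified from total RNA of transfected HepG2 cells 24 h post-dosing, via RT-PCR with fluorescent primer extension and capillary electrophoresis. Gain or loss of signal fitted against DMSO baseline.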

The nature of assay [11]: ATG_PPRE_CIS: Attagene CIS-FACTORIAL HepG2 Assay for human Peroxisome Proliferator-activated Response Element (PPRE) (AID 2282958). The note with it: HepG2 PPRE cis-element reporter, Attagene transcription factor profiling; actives raise or lower the signal. An outline of the steps: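 DMSO served as negative control and baseline for bidirectional curve fitting. Signal came from PPRE-regulated reporter mRNA in HepG2 cells, measured 24 h post-dosing by RT-PCR, 6-FAM primer extension and capillary electrophoresis.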

The nature of assay [12]: ATG_RORE_CIS: Attagene CIS-FACTORIAL HepG2 Assay for human RAR-related Orphan Receptor Element (RORE) (AID 2282959). The settings on record: HepG2 Attagene cis-factorial RORE reporter, mRNA; actives raise or lower the signal. An outline of the steps: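 Transfect HepG2 with MRTUs; treat 24 h; extract RNA; RT with oligo(dT); PCR with reporter-specific primers; 6-FAM primer extension; HpaI digest 2 h at 37 C; capillary electrophoresis. Fit vs DMSO, bidirectional.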

Assay [13] can be described thus: ATG_Sox_CIS: Attagene CIS-FACTORIAL HepG2 Assay for human SRY-box transcription factor (SOX) (AID 2282960). The settings on record: HepG2 Attagene cis-factorial SOX reporter, mRNA; actives raise or lower the signal. In a few lines:
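Fluorescence-labelled cDNA fragments from reporter transcripts, sized by CE, give the signal. Cells: HepG2, transiently transfected with cis-regulated reporter units. Exposure 24 h; DMSO negative control; bidirectional curve fitting.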

Assay [14] has as its target Transcription factor Sp1 (Homo sapiens) (UniProt P08047). Kind of assay: ATG_Sp1_CIS: Attagene CIS-FACTORIAL HepG2 Assay for human Specificity Protein 1 (Sp1) (AID 2282961). The settings on record: HepG2 Sp1 cis-reporter transcription, actives raise or lower the signal. In a few lines: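 Chemicals are dosed onto HepG2 cells transfected with multiple cis-promoter reporter constructs, and after 24 h reporter RNA is reverse-transcribed, PCR-amplified and resolved by capillary electrophoresis for fluorescence quantitation; activity is scored up or down against DMSO.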

The nature of assay [15]: ATG_SREBP_CIS: Attagene CIS-FACTORIAL HepG2 Assay for human Sterol Regulatory Element Binding (SREBP) (AID 2282962). The settings on record: HepG2 Attagene cis-factorial SREBP reporter, mRNA; actives raise or lower the signal. In a few lines:
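Endogenous factor activity is measured in HepG2 through multiplexed reporter units under cis-element control. Following a 24 h incubation, reporter transcripts are reverse-transcribed, PCR-amplified and sized by capillary electrophoresis; activity is fitted in both directions relative to DMSO.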

In assay [16] the target is Signal transducer and activator of transcription 3 (Homo sapiens) (UniProt P40763). The assay can be described thus: ATG_STAT3_CIS: Attagene CIS-FACTORIAL HepG2 Assay for human Signal Transducer and Activator of Transcription 3 (STAT3) (AID 2282963). The note with it: HepG2, Attagene cis-factorial STAT3 reporter transcription; actives raise or lower the signal. In a few lines:
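Readout is reporter transcript quantified by RT-PCR and capillary electrophoresis, with 6-FAM primer extension and HpaI digestion. Total RNA is taken 24 h after dosing transiently transfected HepG2 carrying cis-regulated reporter units. Bidirectional fit against DMSO.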

A short description of assay [17]: ATG_TA_CIS: Attagene CIS-FACTORIAL HepG2 Assay for human TA Basal Promoter (AID 2282964). The note with it: HepG2 Attagene CIS-factorial TA basal promoter reporter; actives raise or lower the signal. An outline of the steps: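 Transient MRTU transfection of HepG2 preceded 24 h compound exposure. Reporter mRNA levels were then read by RT-PCR with capillary electrophoresis, and this background-control endpoint was fitted bidirectionally to DMSO.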

Assay [18] in a line: ATG_TCF_b_cat_CIS: Attagene CIS-FACTORIAL HepG2 Assay for human T-Cell-Factor with beta-catenin (TCF/b-cat) (AID 2282965). The note with it: HepG2 TCF/beta-catenin cis-reporter transcription, actives raise or lower the signal. In a few lines:
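Endogenous transcription factor activity is captured through cis-promoter reporter constructs transiently introduced into human HepG2 liver cells. Induced reporter mRNA is measured after 24 h and fitted bidirectionally relative to DMSO.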

Assay [19] addresses Hypoxia-inducible factor 1-alpha (Homo sapiens) (UniProt Q16665). The assay can be described thus: ATG_HIF1a_CIS: Attagene CIS-FACTORIAL HepG2 Assay for human Hypoxia Inducible Factor 1 (HIF1A) (AID 2282951). The settings on record: HepG2 Attagene cis-factorial HIF1a reporter transcription; actives raise or lower the signal. An outline of the steps: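 Cis-element reporter constructs were transiently transfected into HepG2 cells, which were treated for 24 h; reporter RNA was reverse-transcribed, amplified, labelled and resolved by capillary electrophoresis.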

A short description of assay [20]: ATG_PBREM_CIS: Attagene CIS-FACTORIAL HepG2 Assay for human Phenobarbital-responsive Enhancer Module (PBREM) (AID 2282955). The note with it: HepG2 PBREM cis-reporter, Attagene multiplexed transcription; actives raise or lower the signal. An outline of the steps: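 Multiplexed cis-reporter readout in human hepatoma HepG2 cells; PBREM-regulated transcript quantified after 24 h exposure by fluorescent RT-PCR fragment analysis. Signal changes up or down fitted relative to DMSO.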

SMILES strings stand for the structures. Active and inactive are the calls of the source. Rule for the calls: active = hit-call score of the fitted dose curve at least 0.9, where 1 is the maximum; inactive = score below 0.9.

As a reminder, the AC50 is the concentration at which the activity in the assay is half-maximal.

Transcription factor Sp1 (Homo sapiens), sequence (P08047 whole entry, looked up): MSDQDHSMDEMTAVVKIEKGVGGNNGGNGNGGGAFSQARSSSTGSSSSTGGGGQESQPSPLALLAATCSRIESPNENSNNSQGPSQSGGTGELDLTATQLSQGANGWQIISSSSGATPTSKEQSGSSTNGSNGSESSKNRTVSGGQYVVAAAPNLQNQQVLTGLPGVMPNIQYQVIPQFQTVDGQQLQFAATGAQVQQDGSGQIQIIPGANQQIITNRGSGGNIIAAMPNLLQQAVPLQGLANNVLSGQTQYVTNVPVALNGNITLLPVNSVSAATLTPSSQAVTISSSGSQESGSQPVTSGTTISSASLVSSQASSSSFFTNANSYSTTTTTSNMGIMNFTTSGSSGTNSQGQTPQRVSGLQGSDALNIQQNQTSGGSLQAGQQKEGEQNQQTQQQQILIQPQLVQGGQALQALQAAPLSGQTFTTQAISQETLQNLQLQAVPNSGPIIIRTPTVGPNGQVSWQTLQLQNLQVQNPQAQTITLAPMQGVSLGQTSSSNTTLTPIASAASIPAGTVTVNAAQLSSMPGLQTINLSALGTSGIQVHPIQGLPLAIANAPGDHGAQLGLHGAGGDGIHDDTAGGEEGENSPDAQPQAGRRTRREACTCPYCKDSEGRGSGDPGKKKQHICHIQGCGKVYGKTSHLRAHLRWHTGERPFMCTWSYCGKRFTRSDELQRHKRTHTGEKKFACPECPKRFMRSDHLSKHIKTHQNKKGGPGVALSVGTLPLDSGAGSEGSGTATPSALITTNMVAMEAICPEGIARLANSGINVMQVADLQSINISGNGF
Signal transducer and activator of transcription 3 (Homo sapiens), sequence (P40763 whole entry, looked up): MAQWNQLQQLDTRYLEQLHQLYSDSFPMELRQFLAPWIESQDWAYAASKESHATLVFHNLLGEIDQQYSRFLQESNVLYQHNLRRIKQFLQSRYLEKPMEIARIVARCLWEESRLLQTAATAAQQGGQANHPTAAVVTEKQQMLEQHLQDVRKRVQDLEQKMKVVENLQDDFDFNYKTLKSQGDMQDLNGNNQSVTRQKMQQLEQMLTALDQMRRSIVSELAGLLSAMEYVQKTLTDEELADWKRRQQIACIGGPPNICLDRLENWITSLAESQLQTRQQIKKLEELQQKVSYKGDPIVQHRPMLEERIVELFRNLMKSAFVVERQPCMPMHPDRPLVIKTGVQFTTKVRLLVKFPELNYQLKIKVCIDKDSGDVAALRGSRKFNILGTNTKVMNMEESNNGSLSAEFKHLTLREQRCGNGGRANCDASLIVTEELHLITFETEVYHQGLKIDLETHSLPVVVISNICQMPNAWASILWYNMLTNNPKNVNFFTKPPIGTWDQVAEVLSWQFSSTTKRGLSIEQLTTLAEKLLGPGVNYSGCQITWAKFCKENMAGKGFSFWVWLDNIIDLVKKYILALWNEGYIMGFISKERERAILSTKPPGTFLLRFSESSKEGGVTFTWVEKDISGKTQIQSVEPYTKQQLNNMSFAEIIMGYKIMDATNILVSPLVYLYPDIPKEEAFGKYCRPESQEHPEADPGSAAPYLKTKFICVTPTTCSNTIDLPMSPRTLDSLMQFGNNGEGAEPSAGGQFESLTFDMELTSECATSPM
Heat shock factor protein 1 (Homo sapiens), sequence (Q00613 whole entry, looked up): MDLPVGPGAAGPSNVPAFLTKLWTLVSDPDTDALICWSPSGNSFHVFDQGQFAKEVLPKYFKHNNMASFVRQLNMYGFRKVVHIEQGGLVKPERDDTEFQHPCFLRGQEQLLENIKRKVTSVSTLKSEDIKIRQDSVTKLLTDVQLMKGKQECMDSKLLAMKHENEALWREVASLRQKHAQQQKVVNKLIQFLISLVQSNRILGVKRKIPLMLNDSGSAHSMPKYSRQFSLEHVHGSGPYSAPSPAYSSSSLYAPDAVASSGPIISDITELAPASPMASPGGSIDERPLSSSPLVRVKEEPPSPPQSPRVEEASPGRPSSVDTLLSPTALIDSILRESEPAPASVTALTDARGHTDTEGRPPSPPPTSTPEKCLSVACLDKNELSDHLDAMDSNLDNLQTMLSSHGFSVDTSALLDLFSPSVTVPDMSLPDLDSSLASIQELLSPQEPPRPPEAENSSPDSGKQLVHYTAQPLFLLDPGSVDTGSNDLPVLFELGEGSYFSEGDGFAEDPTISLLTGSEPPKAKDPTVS
Bile acid receptor (Homo sapiens), sequence (Q96RI1 whole entry, looked up): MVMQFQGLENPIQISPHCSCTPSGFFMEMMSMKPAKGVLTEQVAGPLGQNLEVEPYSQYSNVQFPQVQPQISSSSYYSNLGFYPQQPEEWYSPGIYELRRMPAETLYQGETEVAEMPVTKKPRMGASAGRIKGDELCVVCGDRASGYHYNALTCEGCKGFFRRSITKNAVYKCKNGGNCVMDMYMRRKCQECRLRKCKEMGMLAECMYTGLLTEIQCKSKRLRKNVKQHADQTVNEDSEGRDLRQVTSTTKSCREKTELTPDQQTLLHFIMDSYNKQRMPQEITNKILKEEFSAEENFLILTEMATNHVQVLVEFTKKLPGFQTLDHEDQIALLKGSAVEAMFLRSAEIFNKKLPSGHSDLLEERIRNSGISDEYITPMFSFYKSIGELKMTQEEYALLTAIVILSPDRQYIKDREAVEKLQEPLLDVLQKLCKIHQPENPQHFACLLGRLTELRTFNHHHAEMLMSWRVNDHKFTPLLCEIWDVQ
Hepatocyte nuclear factor 6 (Homo sapiens), sequence (Q9UBC0 whole entry, looked up): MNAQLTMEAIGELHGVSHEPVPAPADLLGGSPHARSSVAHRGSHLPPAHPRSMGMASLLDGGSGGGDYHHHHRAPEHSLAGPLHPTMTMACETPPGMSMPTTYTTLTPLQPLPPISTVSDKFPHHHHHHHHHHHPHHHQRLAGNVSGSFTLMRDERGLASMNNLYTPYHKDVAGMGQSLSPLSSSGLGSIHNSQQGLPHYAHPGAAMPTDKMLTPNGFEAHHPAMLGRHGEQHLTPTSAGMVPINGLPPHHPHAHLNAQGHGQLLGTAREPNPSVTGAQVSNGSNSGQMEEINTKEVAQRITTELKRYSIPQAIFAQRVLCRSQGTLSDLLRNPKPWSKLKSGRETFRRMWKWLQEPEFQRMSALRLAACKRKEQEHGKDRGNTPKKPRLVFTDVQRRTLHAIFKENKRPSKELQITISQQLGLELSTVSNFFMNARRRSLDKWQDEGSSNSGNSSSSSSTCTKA
Hypoxia-inducible factor 1-alpha (Homo sapiens), sequence (Q16665 whole entry, looked up): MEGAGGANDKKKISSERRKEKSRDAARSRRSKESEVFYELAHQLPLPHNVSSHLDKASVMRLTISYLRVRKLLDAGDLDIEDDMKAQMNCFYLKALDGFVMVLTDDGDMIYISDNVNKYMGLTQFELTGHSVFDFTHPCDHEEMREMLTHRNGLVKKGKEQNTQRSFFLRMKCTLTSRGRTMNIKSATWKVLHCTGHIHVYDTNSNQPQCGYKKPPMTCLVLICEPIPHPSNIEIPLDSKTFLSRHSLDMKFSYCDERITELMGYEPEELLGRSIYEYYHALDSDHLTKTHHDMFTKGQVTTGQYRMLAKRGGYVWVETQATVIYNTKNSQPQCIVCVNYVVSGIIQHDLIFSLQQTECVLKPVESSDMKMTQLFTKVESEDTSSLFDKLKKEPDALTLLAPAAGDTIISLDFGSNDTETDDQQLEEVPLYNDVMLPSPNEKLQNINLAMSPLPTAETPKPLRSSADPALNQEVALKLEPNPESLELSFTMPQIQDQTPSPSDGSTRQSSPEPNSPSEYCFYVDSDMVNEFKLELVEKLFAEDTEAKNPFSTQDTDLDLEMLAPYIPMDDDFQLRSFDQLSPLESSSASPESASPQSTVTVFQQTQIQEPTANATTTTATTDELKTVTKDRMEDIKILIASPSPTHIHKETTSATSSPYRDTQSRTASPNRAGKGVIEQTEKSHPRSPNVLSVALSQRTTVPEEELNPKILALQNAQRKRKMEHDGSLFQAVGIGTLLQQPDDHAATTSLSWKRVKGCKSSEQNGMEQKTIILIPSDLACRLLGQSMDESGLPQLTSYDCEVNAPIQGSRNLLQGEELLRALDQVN

Consider `CCCCCCC(C)Nc1ccc(Nc2ccccc2)cc1` (centres undefined), for which the result in assay [1], in assay [2], in [3], in assay [4], in [5] and in [6] was inactive. Also, the call in assay [9], in assay [11], in assay [12], in [13], in assay [14] and in assay [15] was inactive. Besides, the compound was classed as inactive in [16], in assay [17] and in assay [18]. Also, the AC50 in assay [7] is 60.8 µM (active); in assay [8], 48.9 µM (active); in assay [10] it was 1.78 µM (active).
Turning to `COc1ccc(N)c([N+](=O)[O-])c1`, the compound was called inactive in assay [1], in assay [2], in assay [3], in assay [4], in assay [5] and in assay [19]. Further, the result in assay [7], in assay [8], in [20], in [9], in [10] and in assay [11] was inactive. Besides, the call in [12], in assay [13], in assay [14], in assay [15], in assay [16] and in assay [17] was inactive. In addition, the outcome in [18] was inactive.
For `NC(=S)NNC(N)=S`, the result in assay [1], in assay [2], in assay [3], in assay [4], in assay [5] and in [6] was inactive. Also, the outcome in [7], in assay [8], in assay [10], in assay [11], in assay [12] and in assay [14] was inactive. Moreover, the compound was classed as inactive in assay [15], in assay [16], in assay [17] and in assay [18].
In the case of `CCc1cc(C(C)(C)C)c(O)c(C(C)(C)C)c1`, the result in assay [1], in [2], in [3], in [4], in [5] and in assay [7] was inactive. Also, the call in [8], in [20], in [9], in assay [12], in assay [13] and in [16] was inactive. Besides, the result in assay [17] was inactive. Further, the figures for the AC50 in assay [10], in assay [14] and in [15] were 8.94 µM (active), 33.4 µM (active) and 59.9 µM (active), respectively.

(Values after PubChem BioAssay (EPA / NIEHS).)
